Screens: PubChem, National Center for Advancing Translational Sciences (NCATS)
The list is not random: actives were taken first. Their share in the collection is about 7.5%.
Vaccinia Venus = qHTS for Stage-Specific Inhibitors of Vaccinia Orthopoxvirus: Venus Reporter Primary qHTS. Potency, µM (top dose mostly 36.5 µM), for the others: at the top dose activity change, negative = inhibition, most hits filed as inhibitors. AID 720580, 2013. Vaccinia virus Venus reporter expression, fluorescence. 330,000 compounds, 0.46% hits; calls by dose curve; tested in A549 cells; further: potency means the concentration at half of the fitted maximal effect; nearly all actives have a fitted effect of over 30% in size
FMDV antiviral = High Throughput Screening for Foot and Mouth Disease Virus Antivirals | FMDV antiviral cell-based qHTS | Potency, µM (highest dose often 57.9 µM), for inactives: top-dose activity change, negative = inhibition, actives largely listed as inhibitors | 410,000 compounds, 1.2% hits; calls by dose curve; tested in HEK293T cells; further: read-out not given here; potency means the concentration at half of the fitted maximal effect; nearly all actives have a fitted effect of over 45% in size
FBPA Giardia inh = qHTS Assay for Inhibitors of Fructose-1,6-bisphosphate Aldolase from Giardia Lamblia; purified Giardia FBPA; Potency, µM (titrated, usually from 59.6 µM), for inactives: at the highest dose activity, negative = inhibition, actives largely listed as inhibitors; AID 2451, 2010; 290,000 compounds, 0.71% hits; further: potency means the concentration at half of the fitted maximal effect; nearly all actives have a fitted effect of over 55% in size
Target sequence (A8B2U2 whole entry, looked up): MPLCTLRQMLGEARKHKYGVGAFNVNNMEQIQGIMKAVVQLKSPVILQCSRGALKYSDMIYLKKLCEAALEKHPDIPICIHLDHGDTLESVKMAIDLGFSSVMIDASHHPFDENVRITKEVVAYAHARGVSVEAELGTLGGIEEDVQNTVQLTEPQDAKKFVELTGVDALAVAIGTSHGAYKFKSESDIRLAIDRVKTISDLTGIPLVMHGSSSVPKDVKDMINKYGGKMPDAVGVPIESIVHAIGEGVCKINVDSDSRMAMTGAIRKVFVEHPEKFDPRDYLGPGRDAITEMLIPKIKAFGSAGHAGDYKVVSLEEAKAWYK
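40 nM FBPA preincubated 10 min at RT with compound (up to 57.5 uM final), then substrate plus GAPDH/TPI/NAD/arsenate coupling and diaphorase/resazurin added. Fluorescence read after 20 min at RT, 525/598 nm.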
Vaccinia mCherry = qHTS for Stage-Specific Inhibitors of Vaccinia Orthopoxvirus: mCherry Reporter Primary qHTS; Vaccinia virus mCherry reporter infection, fluorescence; Potency, µM (series often up to 36.5 µM), without a hit: top-dose activity change, negative = inhibition, actives largely listed as inhibitors; 310,000 compounds, 0.63% hits; AID 720579, 2013; calls by dose curve; tested in A549 cells; further: potency means the concentration at half of the fitted maximal effect; nearly all actives have a fitted effect of over 35% in size
HCMV inh = qHTS Assay for inhibitors of the human cytomegalovirus (HCMV); HFF cells, HCMV-luciferase reporter, 72 h; stronger effect = lower value; 410,000 compounds, 4.5% hits; activity change, negative = inhibition, % at 57.5 µM; in the data active means activity change below about -60%; inconclusive means no clear call, values can overlap the other calls; inactive means above about -39%
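Screen run at 2 compound doses on HFFs infected with reporter HCMV, MOI 1 PFU/cell. Luciferase activity from cell lysates at 72 h post infection gave inhibition relative to buffer-only and Salinomycin wells.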
HCV inh = qHTS Assay for Inhibitors of Hepatitis C Virus (HCV) | Huh7.5.1 HCVcc-Cre infection, luciferase reporter, 44 h | Potency, µM (doses to about 41.8 µM), without a hit: at the highest dose activity change, negative = inhibition, actives largely listed as inhibitors | 340,000 compounds, 3.4% hits; further: potency means the concentration at half of the fitted maximal effect
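Luciferase read-out (15 sec integration) after a 15 min room-temperature substrate step quantifies HCVcc-Cre infection. Cells, 1,000 per well, had compound added 4 h post-plating, then virus at ~0.5 moi, and were cultured 44 h.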
* hit, by the source's call; i = inactive; ? = inconclusive; . = no result given; [ ] = remark or other dose. Unless noted, the call rests on the fitted dose curve; in most records, active means well fitted curve in the direction sought with a large enough effect; inconclusive means small, poorly fitted or top-dose-only effect, or another doubt; inactive means no such curve, though single readings can be large; an effect the other way counts as inactive or inconclusive. On the % scale 0 is the no-effect control and ±100 the full control effect.

SMILES	Vaccinia Venus	FMDV antiviral	FBPA Giardia inh	Vaccinia mCherry	HCMV inh	HCV inh
CCCNC(=O)c1ccc(CN2CCc3ccccc3C2)cc1	-11%	0%	?	.	20	-19%
CCN1CCN(c2cc(C)c3cc(NC(=O)c4ccc(OC)c(OC)c4)ccc3n2)CC1	-13%	9%	-5%	?	?	11µM*
CN(C(=O)c1cccc(NC(=O)Cc2ccc(NC(=O)C3CCN(C(=O)c4ccccc4)CC3)cc2)c1)C1CCCCC1	-20%	-17%	.	-6%	-17	42%[8.37 µM]
Cn1c(/C(C#N)=C/c2ccncc2)nc2ccccc21	.	16µM*	0%	.	12	-2%
CCCc1oc2ccc(NS(=O)(=O)c3ccc(OC)cc3)cc2c1C(=O)OCC	?	23%	.	?	-83*	.
O=C(N/N=C/c1ccc(O)cc1)c1cc(-c2ccccc2)nc2ccccc12	.	17%	-2%	.	-76*	-14%
CS(=O)(=O)c1ccc(C(=O)Nc2ccc(S(=O)(=O)N3CCCCC3)cc2)cc1	-14%	-28%	.	-5%	-28	?
O=C(COc1ccc(S(=O)(=O)N2CCCC2)cc1)NCC1CCCO1 (stereo not given)	3%	-21%	3%	i	8	14%
CC(=O)c1cccc(NC(=O)NC2CCCc3ccccc32)c1 (stereo not given)	.	12%	1%	.	-70*	?
C=CCc1cc(Cl)ccc1OCCCNC(C)CC (stereo not given)	-23%	?	-18%	-5%	?	13µM*
Cc1ccc(NC(=O)c2cccc(S(=O)(=O)N3CCN(c4ccc(F)cc4)CC3)c2)nc1	?	?	.	?	-77*	?
C/C(=N\Nc1nc2ccccc2s1)c1cccs1	-21%	-45%	-5%	-23%	-22	-26%
CC1CCc2[nH]c3ccc(C(=O)N(C)CC(=O)Nc4ccccc4C(F)(F)F)cc3c2C1 (stereo not given)	-29%	-3%	.	-5%	-88*	-22%
O=C(c1ccc(S(=O)(=O)c2cccc(Cl)c2)c([N+](=O)[O-])c1)N1CCN(c2ccccn2)CC1	-8%	16µM*	-7%	-17%	-78*	?
CCCC1/C(=N/O)CC(c2ccccc2)NC1c1ccccc1 (stereo not given)	0%	?	1%	-14%	-101*	-14%
Cc1ccc(S(=O)(=O)Nc2cccc(C(=O)NCc3cccnc3)c2)cc1F	?	-5%	.	?	-30	?
CCc1ccc(NC(=O)c2ccc(F)c(S(=O)(=O)N(C)C3CCCCC3)c2)cc1	?	?	.	?	-98*	.
C=CCc1c(C)nc2nc(SCC(=O)Nc3ccc(C)c(C)c3)nn2c1C	-7%[7.34 µM]	0%	.	-14%[7.34 µM]	-100*	.
COc1ccc(OCCCC(=O)N(C)CC(=O)Nc2c(C)cccc2C)cc1	-11%	6%	.	-6%	-25	4%
COc1cc(/C=N/Nc2ccc([N+](=O)[O-])cc2S(=O)(=O)N2CCOCC2)cc(OC)c1OC	-1%	-2%	-12%	-11%	32	?
CCOc1ccccc1NC(=O)c1ccc2c(O)c(S(=O)(=O)c3ccccc3)c(=O)[nH]c2c1	-2%	-22%	.	-7%	-11	.
CCCS(=O)(=O)c1ncc(Cl)c(C(=O)Nc2ccc(S(=O)(=O)Nc3ncccn3)cc2)n1	.	-10%	-25%	.	-20	17%
COc1ccc([C@H]2CC(=O)C[C@@H](CCn3cc(C)nn3)O2)cc1	2%	-20%	.	-7%	-9	.
COc1ccc(C)c2sc(N(CCN(C)C)C(=O)/C=C/c3cccs3)nc12	.	-17%	.	.	?	14µM*
CN1CCN(C(=S)SCC(=O)Nc2nc(-c3ccccc3)c(-c3ccccc3)o2)CC1	-20%	-22%	9%	-15%	-17	?
SMILES	Vaccinia Venus	FMDV antiviral	FBPA Giardia inh	Vaccinia mCherry	HCMV inh	HCV inh
COc1ccc(CNC(=O)CN2C(=O)COc3ccc(S(=O)(=O)N4CCCCC4)cc32)cc1	-3%	-20%	13%	-3%	0	-3%
COc1cc(C)ccc1S(=O)(=O)NC(=O)C1(C)CCN1C(=O)Cc1ccc(C(C)(C)C)cc1 (stereo not given)	6%	-12%	.	-11%	25	.
CC(C)C(=O)N1CCN(c2nc(-c3ccccc3)c3c(c2C#N)CCCC3)CC1	.	?	4%	.	?	6.3µM*
C=Cc1ccc(CC2(C)C(=O)Nc3ccc(Cl)cc32)cc1 (stereo not given)	-3%	-11%	.	13%	3	.
Cc1cnc(C(=O)OCC(=O)NC(C)c2ccccc2)cn1 (stereo not given)	.	-1%	.	.	-7	13%
Cc1ccc(C(=O)NCCSc2c(C)[nH]c3ccccc23)cc1[N+](=O)[O-]	-12%	35µM*	-12%	0%	11	11µM*
CCCCN1/C(=C/c2cccc[n+]2C)Sc2cc(NC(C)=O)ccc21	.	-6%	-4%	.	4	-7%
CC(C)CCNC(=O)C(=O)Nc1cc2c3c(c1)CC(=O)N3CCC2	.	18%	2%	.	3	-4%
CC1CCCC(C)N1C(=O)CN1C(=O)NC2(CCCCCC2)C1=O (stereo not given)	-15%	-7%	.	i	-5	.
O=C(O)c1cccc(N2C(=O)/C(=C/c3ccc([N+](=O)[O-])cc3)C=C2c2ccccc2)c1	.	13µM*	-6%	.	7	5%
COc1ccc(CN2C(=O)C(C)Nc3ncnc(N4CCOCC4)c32)cc1 (stereo not given)	-18%	-24%	.	i	-65*	0%
COC(=O)c1cccc(Nc2c(-c3ccc(OC)cc3)nc3nc[nH]n23)c1	-22%	43%	.	?	82	.
Cc1ccc(S(=O)(=O)Cn2nnnc2CN2CCCC3(CCCCC3)C2)cc1	?	.	-3%	-22%	-68*	3%
FC(F)(F)c1cccc(N2CCN(C(=S)NC3CCCC3)CC2)c1	?	20µM*	-2%	.	-29	32µM*
Cc1cccc(C(=O)NCC(=O)N2CC=C(c3ccccc3)CC2)c1	.	1%	.	.	12	5.6µM*
CCN1CCN(c2cc(C)c3cc(NC(=O)Cc4ccccc4OC)ccc3n2)CC1	.	1%	2%	.	8	?
COc1ccc(NC(=O)CSc2ccccn2)cc1OC	0%	31%	-12%	-4%	9	5%
CCn1cc(C(=O)N2CCCC(CO)(Cc3ccccc3C)C2)cn1 (stereo not given)	-1%	13%	4%	-7%	8	25%
C[C@H](NC(=O)c1ncn2c1c(=O)[nH]c1ccccc12)c1ccccc1	-6%	-1%	.	-20%	-10	.
CCOC(=O)[C@]12Cc3ccccc3[C@H]1N(Cc1ccccc1)C(=O)c1ccccc12	?	-1%	.	?	-5	20%
